Laboratory results reported in PubChem BioAssay (NCATS).
Results filed as inconclusive are left out. The call rests on the fitted dose curve; in most records, active means well fitted activation curve with a large enough effect; inconclusive means small, poorly fitted or top-dose-only effect; inactive means no such curve, though single readings can be large or run the other way.

These molecules were tested against Rap guanine nucleotide exchange factor 3 (Homo sapiens) (UniProt O95398) (assay: Confirmatory qHTS for agonist of cAMP-regulated guanine nucleotide exchange factor 3 (EPAC1) (AID 1645881;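 further: EPAC1 catalysed release of BODIPY-GDP from Rap1B seen as fluorescence loss; 100% = effect of cAMP agonist control; nearly all actives have a fitted effect of over 75% in size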)). Conditions: EPAC1 Rap1B BODIPY-GDP exchange fluorescence; series mostly up to 154 µM; activation: at the top concentration.
Sequence of Rap guanine nucleotide exchange factor 3 (Homo sapiens) (O95398 whole entry, looked up): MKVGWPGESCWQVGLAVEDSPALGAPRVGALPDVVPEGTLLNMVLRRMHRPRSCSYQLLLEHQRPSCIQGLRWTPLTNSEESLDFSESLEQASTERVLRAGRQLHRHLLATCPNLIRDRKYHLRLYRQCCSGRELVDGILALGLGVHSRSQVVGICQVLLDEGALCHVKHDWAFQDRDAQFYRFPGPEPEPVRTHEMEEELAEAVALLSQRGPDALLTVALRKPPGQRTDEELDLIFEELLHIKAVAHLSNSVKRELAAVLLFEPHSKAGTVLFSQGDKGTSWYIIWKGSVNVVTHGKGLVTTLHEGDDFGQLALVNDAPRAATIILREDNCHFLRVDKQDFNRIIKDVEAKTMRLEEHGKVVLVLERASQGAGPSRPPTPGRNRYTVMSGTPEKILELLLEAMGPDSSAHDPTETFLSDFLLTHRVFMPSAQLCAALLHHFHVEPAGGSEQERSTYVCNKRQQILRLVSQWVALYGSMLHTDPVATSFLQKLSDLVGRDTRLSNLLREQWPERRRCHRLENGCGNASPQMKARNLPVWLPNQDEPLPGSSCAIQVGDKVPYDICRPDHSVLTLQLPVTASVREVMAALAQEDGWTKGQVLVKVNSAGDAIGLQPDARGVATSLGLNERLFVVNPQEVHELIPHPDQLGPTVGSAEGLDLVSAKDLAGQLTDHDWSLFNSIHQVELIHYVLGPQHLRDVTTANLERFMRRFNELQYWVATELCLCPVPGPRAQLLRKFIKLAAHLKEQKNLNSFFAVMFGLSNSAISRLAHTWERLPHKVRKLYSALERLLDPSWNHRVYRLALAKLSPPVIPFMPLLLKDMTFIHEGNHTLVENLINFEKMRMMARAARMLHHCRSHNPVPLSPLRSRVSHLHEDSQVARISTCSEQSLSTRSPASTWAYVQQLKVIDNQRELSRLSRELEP

activation, inactive:
Cc1ccc(S(=O)(=O)/N=C2\C=C(NS(=O)(=O)c3ccccc3)C(=O)c3ccccc32)c(C)c1 5.27%
Cc1ccc(SCc2cc(=O)c3c(=O)n(-c4ccccc4)[nH]c3[nH]2)cc1 5.71%
Cc1ccc(/C=N/Nc2cc(C)nc(NCc3ccccc3)n2)cc1 23%
O=C(CSc1n[nH]c(=O)[nH]c1=O)Nc1ccc2c(c1)C(=O)c1ccccc1C2=O 20.2%
CCCN(CCC)Cc1cc(=O)oc2cc(OC)ccc12 -7.74%
COc1ccc(OC)c(NC(=O)c2nc(S(=O)(=O)Cc3ccccc3)ncc2Cl)c1 1.03%
CCc1noc(C)c1C(=O)Nc1nc2c(C)cc(C)cc2s1 -0.162%
CCOc1ccc(NC(=NCc2ccc3c(c2)OCO3)SC2CC(=O)N(c3ccc(C(=O)O)cc3)C2=O)cc1 (stereo not given) 6.94%
CC(c1ccon1)N(C)Cc1cn(C)nc1-c1cccc(Cl)c1 (stereo not given) 1.14%
Cc1cc(Br)c2c(c1)[C@](O)(c1cn(C)c3ccccc13)C(=O)N2C 15.4%
COc1ccc(CCN2C(=O)CSC2=Nc2ccc(C(C)C)cc2)cc1OC 4.33%
COc1cccc(COC(=O)CSCC(=O)Nc2cccc(C)c2)c1OC 19.4%
CCCCc1ccc(NC(=O)CN2C(=O)C3CCCCC3C2=O)cc1 (stereo not given) 6.98%
COc1ccc(-c2nc(CCNS(=O)(=O)c3ccc4c(c3)OCCO4)cs2)cc1 -2.71%
O=C(O)c1cc(N/N=C/C=C/c2ccccc2)ccc1Cl 4.54%
Nc1ccc(C(=O)N2CCN(S(=O)(=O)c3ccc(Cl)s3)CC2)cc1[N+](=O)[O-] 17.2%
Cc1ccc(C2CC(c3cccs3)=NN2C(=O)c2ccco2)o1 (stereo not given) 23%
O=C(COC(=O)c1c2c(nc3ccccc13)/C(=C\c1ccco1)CC2)NC1CCCC1 9.41%
O=C1C(=Cc2cn(-c3ccccc3)nc2-c2ccc(OCc3ccc(Cl)cc3)cc2)SC(=S)N1CCS(=O)(=O)O 19.8%
Fc1ccc2c(-c3cccc(C(F)(F)F)c3)c(-c3ccccc3)ncc2c1 -9.37%
CC(=O)C1=CCC(c2ccccc2Cl)N(S(=O)(=O)c2ccc(C)cc2)C1 (stereo not given) 15.2%
COc1ccc(-c2nn3c(-c4cccc(C)c4)nnc3s2)cc1OC -6.87%
O=C(N/N=C/c1ccoc1)c1cc(O)cc(O)c1 11.7%
CCCc1[nH]c2ccc(C#N)cc2c1CCC 10.6%
CC(C)CCNC(=O)c1cnn2c(C(F)(F)F)cc(-c3ccco3)nc12 -16.3%
COc1ccccc1N1C(=O)C2C(C(=O)c3ccccc3)=NN(c3ccc(Br)cc3)C2C1=O (stereo not given) -49.4%
Cc1cc(NC2=CC(=O)C(=O)c3ccccc32)no1 -1.91%
Cc1ccc(S(=O)(=O)N2CCN(c3ncnc4sccc34)CC2)cc1C 8.73%
Cc1ccccc1C(=O)Nc1ccccc1N1CCCCC1 21.4%
O=C(Nc1ccccc1C(=O)Nc1nnc(C(F)(F)F)s1)c1ccccc1Cl -22.6%
NS(=O)(=O)c1ccc(N/N=C/c2ccc(C(=O)O)cc2)c([N+](=O)[O-])c1 -11.2%
O=C(O)c1ccc(N=N/C(=N\Nc2ccc(C(=O)O)cc2)c2ccccc2)cc1 -11.1%
COc1cc(/C=C/C(=O)c2ccc3c(c2)OCCO3)cc(Br)c1OCC(=O)N(C)C 7.82%
Cc1cc(Cl)ccc1Oc1ccccc1C(=O)CC#N 10.8%
CCc1nc2c(OCc3ccc(C(=O)OC)cc3)cccn2c1N(C)C(=O)c1ccc(OC)cc1 3.41%
N#Cc1c(-c2ccc(Cl)cc2)cc(-c2cccs2)nc1SCC(=O)O 0.632%
Cc1cc(C(C)(C)C)cc(C)c1COC(=O)c1cccnc1 2.89%
CCOc1cnc(-c2c(-c3ccccc3Cl)noc2C)o1 -10.8%
CCCCN(CCCC)C1=Nc2ccccc2N/C1=C(/C#N)C(=O)OCC 15.8%
CCOC(=O)Cn1nc(C)c(NC(=O)COc2ccccc2[N+](=O)[O-])c1C 10.8%

Each molecule was assayed against Rap guanine nucleotide exchange factor 4 (Homo sapiens) (UniProt Q8WZA2) (assay: Confirmatory qHTS for agonist of cAMP-regulated guanine nucleotide exchange factor 4 (EPAC2) (AID 1645884;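 further: nucleotide exchange releases bodipy-GDP from Rap1 and this lowers its fluorescence; on the % scale 0 is the no-effect control and ±100 the full control effect; nearly all actives have a fitted effect of over 65% in size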)). Conditions: EPAC2 GEF activity, Rap1B-BODIPY-GDP fluorescence; series mostly up to 154 µM; activation: at the top concentration.
Sequence of Rap guanine nucleotide exchange factor 4 (Homo sapiens) (Q8WZA2 whole entry, looked up): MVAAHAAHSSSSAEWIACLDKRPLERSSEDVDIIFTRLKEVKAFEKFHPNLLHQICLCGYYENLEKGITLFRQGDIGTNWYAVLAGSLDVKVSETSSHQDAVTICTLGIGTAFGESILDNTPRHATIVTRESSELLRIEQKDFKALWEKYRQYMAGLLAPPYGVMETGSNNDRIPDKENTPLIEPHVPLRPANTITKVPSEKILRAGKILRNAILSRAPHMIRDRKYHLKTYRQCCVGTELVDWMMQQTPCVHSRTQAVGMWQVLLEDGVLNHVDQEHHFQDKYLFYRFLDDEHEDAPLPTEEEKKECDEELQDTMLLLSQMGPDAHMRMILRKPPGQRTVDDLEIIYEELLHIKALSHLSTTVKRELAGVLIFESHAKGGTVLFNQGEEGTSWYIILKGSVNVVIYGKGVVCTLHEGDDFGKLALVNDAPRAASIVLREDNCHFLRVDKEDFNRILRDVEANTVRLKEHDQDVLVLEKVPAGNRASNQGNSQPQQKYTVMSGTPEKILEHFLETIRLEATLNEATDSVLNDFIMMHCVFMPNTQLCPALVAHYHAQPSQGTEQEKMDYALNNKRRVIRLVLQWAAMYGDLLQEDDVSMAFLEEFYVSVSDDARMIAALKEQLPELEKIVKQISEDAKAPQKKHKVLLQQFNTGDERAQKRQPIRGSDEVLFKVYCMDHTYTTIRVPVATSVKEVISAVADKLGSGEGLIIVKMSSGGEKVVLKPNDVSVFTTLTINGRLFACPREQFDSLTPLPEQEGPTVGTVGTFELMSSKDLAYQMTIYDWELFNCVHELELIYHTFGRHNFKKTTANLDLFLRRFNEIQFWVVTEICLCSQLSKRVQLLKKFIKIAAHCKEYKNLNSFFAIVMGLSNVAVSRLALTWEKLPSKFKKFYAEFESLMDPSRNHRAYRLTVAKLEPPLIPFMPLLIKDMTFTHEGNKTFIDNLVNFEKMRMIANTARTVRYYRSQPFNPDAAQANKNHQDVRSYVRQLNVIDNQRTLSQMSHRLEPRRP

activation, inactive:
Cc1ccc(S(=O)(=O)/N=C2\C=C(NS(=O)(=O)c3ccccc3)C(=O)c3ccccc32)c(C)c1 5.26% [at 17.1 µM, percent relative to cAMP agonist control]
Cc1ccc(SCc2cc(=O)c3c(=O)n(-c4ccccc4)[nH]c3[nH]2)cc1 -3.37%
Cc1ccc(/C=N/Nc2cc(C)nc(NCc3ccccc3)n2)cc1 16%
O=C(CSc1n[nH]c(=O)[nH]c1=O)Nc1ccc2c(c1)C(=O)c1ccccc1C2=O -1.45%
CCCN(CCC)Cc1cc(=O)oc2cc(OC)ccc12 -17.1%
COc1ccc(OC)c(NC(=O)c2nc(S(=O)(=O)Cc3ccccc3)ncc2Cl)c1 0.371%
CCc1noc(C)c1C(=O)Nc1nc2c(C)cc(C)cc2s1 -14.9%
CCOc1ccc(NC(=NCc2ccc3c(c2)OCO3)SC2CC(=O)N(c3ccc(C(=O)O)cc3)C2=O)cc1 (stereo not given) -22.3%
CC(c1ccon1)N(C)Cc1cn(C)nc1-c1cccc(Cl)c1 (stereo not given) 3.28%
Cc1cc(Br)c2c(c1)[C@](O)(c1cn(C)c3ccccc13)C(=O)N2C 1.9% [at 17.1 µM, percent relative to cAMP agonist control]
COc1ccc(CCN2C(=O)CSC2=Nc2ccc(C(C)C)cc2)cc1OC -10.9%
COc1cccc(COC(=O)CSCC(=O)Nc2cccc(C)c2)c1OC 20.7%
CCCCc1ccc(NC(=O)CN2C(=O)C3CCCCC3C2=O)cc1 (stereo not given) 0.0357%
COc1ccc(-c2nc(CCNS(=O)(=O)c3ccc4c(c3)OCCO4)cs2)cc1 -16.5%
O=C(O)c1cc(N/N=C/C=C/c2ccccc2)ccc1Cl 4.08%
Nc1ccc(C(=O)N2CCN(S(=O)(=O)c3ccc(Cl)s3)CC2)cc1[N+](=O)[O-] 17.1%
Cc1ccc(C2CC(c3cccs3)=NN2C(=O)c2ccco2)o1 (stereo not given) 1.82% [at 17.1 µM, percent relative to cAMP agonist control]
O=C(COC(=O)c1c2c(nc3ccccc13)/C(=C\c1ccco1)CC2)NC1CCCC1 3.19%
O=C1C(=Cc2cn(-c3ccccc3)nc2-c2ccc(OCc3ccc(Cl)cc3)cc2)SC(=S)N1CCS(=O)(=O)O 14.1%
Fc1ccc2c(-c3cccc(C(F)(F)F)c3)c(-c3ccccc3)ncc2c1 -18.8%
CC(=O)C1=CCC(c2ccccc2Cl)N(S(=O)(=O)c2ccc(C)cc2)C1 (stereo not given) 8.73%
COc1ccc(-c2nn3c(-c4cccc(C)c4)nnc3s2)cc1OC -25.4%
O=C(N/N=C/c1ccoc1)c1cc(O)cc(O)c1 -5.09%
CCCc1[nH]c2ccc(C#N)cc2c1CCC -1.11%
CC(C)CCNC(=O)c1cnn2c(C(F)(F)F)cc(-c3ccco3)nc12 -10.4%
COc1ccccc1N1C(=O)C2C(C(=O)c3ccccc3)=NN(c3ccc(Br)cc3)C2C1=O (stereo not given) -97.8%
Cc1cc(NC2=CC(=O)C(=O)c3ccccc32)no1 -6.46%
Cc1ccc(S(=O)(=O)N2CCN(c3ncnc4sccc34)CC2)cc1C 12.5%
Cc1ccccc1C(=O)Nc1ccccc1N1CCCCC1 0%
O=C(Nc1ccccc1C(=O)Nc1nnc(C(F)(F)F)s1)c1ccccc1Cl -36.7%
NS(=O)(=O)c1ccc(N/N=C/c2ccc(C(=O)O)cc2)c([N+](=O)[O-])c1 -22.5%
O=C(O)c1ccc(N=N/C(=N\Nc2ccc(C(=O)O)cc2)c2ccccc2)cc1 -13% [at 17.1 µM, percent relative to cAMP agonist control]
COc1cc(/C=C/C(=O)c2ccc3c(c2)OCCO3)cc(Br)c1OCC(=O)N(C)C 2.86%
Cc1cc(Cl)ccc1Oc1ccccc1C(=O)CC#N 0%
CCc1nc2c(OCc3ccc(C(=O)OC)cc3)cccn2c1N(C)C(=O)c1ccc(OC)cc1 -6.93% [at 17.1 µM, percent relative to cAMP agonist control]
N#Cc1c(-c2ccc(Cl)cc2)cc(-c2cccs2)nc1SCC(=O)O -18.7%
Cc1cc(C(C)(C)C)cc(C)c1COC(=O)c1cccnc1 -5.25%
CCOc1cnc(-c2c(-c3ccccc3Cl)noc2C)o1 -19.3%
CCCCN(CCCC)C1=Nc2ccccc2N/C1=C(/C#N)C(=O)OCC -1.61%
CCOC(=O)Cn1nc(C)c(NC(=O)COc2ccccc2[N+](=O)[O-])c1C 1.83% [at 17.1 µM, percent relative to cAMP agonist control]
